High-throughput results: PubChem, National Center for Advancing Translational Sciences (NCATS)
LDHA block – inhibitors of human lactate dehydrogenase A | P00338 | purified LDHA, NADH/diaphorase-resazurin fluorescence; hits give low values | activity change, % (values are at about 110 or 230 µM) | 480,000 tested, 0.15% active | AID 1347041; in the data active means activity change below about -30%; inconclusive means mostly about -25% to -30%
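Remaining NADH was detected by diaphorase (0.133 mg/mL) converting 37 µM resazurin to fluorescent resorufin, read at 0 and 20 minutes. The preceding 5-minute room-temperature reaction used 2 nM LDHA, 0.2 mM sodium pyruvate and 0.06 mM NADH at pH 7.4.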
PTHR1 agonist – PTHR1 (human) receptor agonism; HEK293 GP2 PTHR1 cells, GloSensor cAMP luminescence, 1 h; 410,000 tested, 0.075% active; Potency, µM (doses to about 115 µM), most hits filed as activators; further: nearly all actives have a fitted effect of over 55% in size
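HEK-293-derived GP2 cells expressing PTHR1 and a GloSensor cAMP reporter, 3,000/well, plated overnight, given luciferin plus IBMX (each 0.5 mM as added) for 1 h at 37 °C, then compound for 1 h at 37 °C. Luminescence was read after 15 min at room temperature.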
BRCA1 expr up – increases BRCA1 expression | MCF7-BRCA1-FFLuc reporter, luminescence, 48 h; response scale: scaled: vehicle 0%, 10 µM genistein 100% | Potency, µM (highest dose often 46.1 µM), most hits filed as activators | 380,000 tested, 1.1% active | AID 624202; further: nearly all actives have a fitted effect of over 80% in size
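Compounds are tested at multiple concentrations on MCF7 BRCA1-luciferase reporter cells seeded at 2000 per well; after 48 h, a single luminescence end-point is taken and curves fitted to the normalized data.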
p53 reactivation – mutant p53 re-activation in reporter cells. H1299 p53-A138V BP100-luciferase reporter, luminescence, 24 h. 320,000 tested, 0.063% active. Potency, µM (doses to about 92.2 µM), usual class: activators; further: nearly all actives have a fitted effect of over 45% in size
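H1299 (p53-null), stable ts p53-A138V + BP100-Luc; 1000 cells/well, Opti-MEM/10% FBS; cpd 4 pt, 1:5; 24 h, 37 deg C, 5% CO2; detection reagent 10 min RT; luminescence.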
RGS4 inh – inhibitors of human regulator of G protein signaling 4. P49798. Transcreener GDP fluorescence polarization, RGS4-accelerated GTP hydrolysis. Potency, µM (top dose mostly 114 µM), hits mostly inhibitors. 390,000 tested, 0.039% active. AID 504845; further: nearly all actives have a fitted effect of over 75% in size
Target sequence (P49798 whole entry, looked up): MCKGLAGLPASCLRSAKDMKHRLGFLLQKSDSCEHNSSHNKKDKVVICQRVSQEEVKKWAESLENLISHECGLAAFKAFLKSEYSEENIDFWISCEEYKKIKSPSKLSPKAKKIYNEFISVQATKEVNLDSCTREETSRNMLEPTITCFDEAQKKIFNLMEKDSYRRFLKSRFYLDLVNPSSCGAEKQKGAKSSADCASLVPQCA
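MLSMR compounds (23 nl, pin-transferred) preincubated 10 min at room temperature with a 500nM (2x) first reagent, then RGS4 at 900nM (2x) plus Transcreener GDP mix added; fluorescence polarization (620/688 nm) read before and after 90 min at 30 °C.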
A number is an active result; ! = a repeat was not active. Only some compounds are listed: those with a hit (about 1.1% of all), similar ones and a draw of the others. Unless noted, the call rests on the fitted dose curve; in most records, active means well fitted curve in the direction sought with a large enough effect; inconclusive means small, poorly fitted or top-dose-only effect, or another doubt; inactive means no such curve, though single readings can be large; an effect the other way counts as inactive or inconclusive.

What do the screens show for `C/C(=C\C(=O)c1ccccc1)Nc1ccc(O)cc1`?
LDHA block: inactive; PTHR1 agonist: inactive; BRCA1 expr up: 5µM; p53 reactivation: inconclusive; RGS4 inh: inconclusive

How did COc1ccc(C)cc1S(=O)(=O)Nc1ccc(Nc2nc(C)cc(N3CCOCC3)n2)cc1 do in these assays?
LDHA block: inactive

Results for N#Cc1ccc(COC(=O)c2cccnc2Cl)cc1 ?
LDHA block: inactive; PTHR1 agonist: inactive; BRCA1 expr up: inactive; p53 reactivation: inactive; RGS4 inh: inactive

What do the screens show for `Clc1ccc(CSc2c[nH]c3ccccc23)cc1`?
LDHA block: inactive

How did Cc1ccc(NC(=O)CC(=O)c2ccccc2)cc1C do in these assays?
LDHA block: inactive; PTHR1 agonist: inactive; BRCA1 expr up: 6.3µM; p53 reactivation: inconclusive; RGS4 inh: inactive

Results for O=c1oc2ccccc2nc1/C=C(\O)c1ccccc1 ?
LDHA block: inactive; PTHR1 agonist: inactive; BRCA1 expr up: 3.5µM; p53 reactivation: inconclusive; RGS4 inh: inactive

What do the screens show for `COc1ccc(NC(=S)Nc2ncccc2C)cc1OC`?
LDHA block: inactive; PTHR1 agonist: inactive; BRCA1 expr up: 7.9µM; p53 reactivation: inactive; RGS4 inh: inactive

Results for O=C(c1ccccc1)N1CCN(c2nc3ccc([N+](=O)[O-])cc3s2)CC1 ?
LDHA block: inactive; PTHR1 agonist: inactive; BRCA1 expr up: inactive; p53 reactivation: inactive; RGS4 inh: inactive

What do the screens show for `Nc1nc(-c2ccc(F)cc2)cs1`?
LDHA block: inactive; PTHR1 agonist: inactive; BRCA1 expr up: inactive; p53 reactivation: inactive; RGS4 inh: inactive

What do the screens show for `CC(=O)c1cccc(NC(=S)NCCSc2ccc(Cl)cc2)c1`?
LDHA block: inactive

What do the screens show for `O=C(COC(=O)COc1ccccc1[N+](=O)[O-])Nc1ccc2c(c1)OCO2`?
LDHA block: inactive; PTHR1 agonist: inactive; BRCA1 expr up: inactive; p53 reactivation: inactive; RGS4 inh: inactive

Results for Cc1ccc(NC(=O)c2ccc(Nc3ccccc3F)nc2)cc1 ?
LDHA block: inactive; PTHR1 agonist: inactive; BRCA1 expr up: 8.9µM; p53 reactivation: inconclusive; RGS4 inh: inactive

Results for Cc1ccc(NC(=O)CS(=O)CC(=O)Nc2ccc(N3CCOCC3)cc2)cc1Cl (configuration not stated) ?
LDHA block: -31; PTHR1 agonist: inactive; BRCA1 expr up: inactive; p53 reactivation: inactive; RGS4 inh: inactive

Results for O=C(OCC(=O)N1CCCC1)c1ccccc1O ?
LDHA block: inactive; PTHR1 agonist: inactive; BRCA1 expr up: 20µM; p53 reactivation: inconclusive; RGS4 inh: inactive

What do the screens show for `CNC(=O)CN(C)C(=O)c1ccc(N2CCNCC2)c(NS(=O)(=O)c2ccc(C(C)C)cc2)c1`?
LDHA block: inactive

How did N#Cc1ccc(S(=O)(=O)N2CCN(C(=O)c3cnn(Cc4ccccc4Cl)c3)CC2)cc1 do in these assays?
LDHA block: inactive

Results for Cc1ccccc1-c1nc(C#N)c(N2CCC(C)CC2)o1 ?
LDHA block: inactive; PTHR1 agonist: inactive; BRCA1 expr up: inconclusive; p53 reactivation: inconclusive; RGS4 inh: inactive

Results for Cc1cccc(CN2CCN(Cc3ccco3)CC2)c1 ?
LDHA block: -32; PTHR1 agonist: inactive; BRCA1 expr up: inactive; RGS4 inh: inactive

How did CCN(CC)S(=O)(=O)c1cccc(NC(=S)Nc2ccc(C)c(C)c2)c1 do in these assays?
LDHA block: inactive

Results for CN1CCc2cc(Cl)c(O)cc2[C@@H](c2ccccc2)C1 ?
LDHA block: inactive; PTHR1 agonist: inactive; BRCA1 expr up: inactive; RGS4 inh: 3µM!

Results for COc1ccc(-c2c(C)nn(-c3ccccc3)c2N)cc1OC ?
LDHA block: inactive; PTHR1 agonist: inactive; BRCA1 expr up: inactive; p53 reactivation: inactive; RGS4 inh: inactive

How did N#CCC(=O)Nc1ccc(N2CCOCC2)cc1 do in these assays?
LDHA block: inactive

How did O=C(c1cccs1)N1CCn2c1nc1ccccc12 do in these assays?
LDHA block: inactive; PTHR1 agonist: inactive; BRCA1 expr up: 2.8µM; p53 reactivation: inconclusive; RGS4 inh: inactive

How did CC(CCC(C)[n+]1cccc(Br)c1)[n+]1cccc(Br)c1 (configuration not stated) do in these assays?
LDHA block: -31; BRCA1 expr up: inactive

How did N/C(=N\OC(=O)COc1ccc(Cl)cc1)c1cccnc1 do in these assays?
LDHA block: inactive; PTHR1 agonist: inactive; BRCA1 expr up: inactive; p53 reactivation: inconclusive; RGS4 inh: inactive

Results for CC1Sc2c(C(C)(C)C)cc(C(C)(C)C)c(O)c2OC1=O (configuration not stated) ?
LDHA block: inactive

How did O=C(N/N=C/c1c[nH]c2ccccc12)c1ccccc1 do in these assays?
LDHA block: inactive; PTHR1 agonist: inactive; BRCA1 expr up: 10µM; RGS4 inh: inactive

Results for Cc1ccc(NC(=O)CCCSc2nc3ccccc3[nH]2)cc1 ?
LDHA block: inactive; PTHR1 agonist: inactive; BRCA1 expr up: inactive; p53 reactivation: inactive; RGS4 inh: inactive

How did COC(=O)CC(N)c1ccc(C)cc1C (configuration not stated) do in these assays?
LDHA block: inactive

Results for COc1cccc2oc3cc(C#CC4(O)CCCCC4)ccc3c(=O)c12 ?
LDHA block: inactive; PTHR1 agonist: inactive; BRCA1 expr up: inconclusive; p53 reactivation: inactive; RGS4 inh: inactive

What do the screens show for `O=C(OCc1ccc(Cl)cc1)c1cccnc1Cl`?
LDHA block: inactive; PTHR1 agonist: inactive; BRCA1 expr up: inactive; p53 reactivation: inactive; RGS4 inh: inactive

What do the screens show for `CC(C)c1nnc(NC(=O)COc2ccccc2[N+](=O)[O-])s1`?
LDHA block: inactive; PTHR1 agonist: inactive; BRCA1 expr up: 10µM; p53 reactivation: inactive; RGS4 inh: inactive

Results for CCc1nnc(NC(=O)c2ccc(COc3ccccc3)o2)s1 ?
LDHA block: inactive; PTHR1 agonist: inactive; BRCA1 expr up: inactive; p53 reactivation: inconclusive; RGS4 inh: inactive

How did COc1cc(OC)c2c(=O)cc(-c3ccccc3)oc2c1 do in these assays?
LDHA block: inactive; PTHR1 agonist: inactive; BRCA1 expr up: 7.94µM; p53 reactivation: inactive; RGS4 inh: inactive

How did CC(Cc1ccco1)NC(=O)C1CCCO1 (configuration not stated) do in these assays?
LDHA block: inactive

Results for O=[N+]([O-])c1cccc(-c2nnc(-c3ccc4c(c3)OCO4)o2)c1 ?
LDHA block: inactive; PTHR1 agonist: inactive; BRCA1 expr up: 2.5µM; p53 reactivation: inconclusive; RGS4 inh: inactive

How did O=C(Nc1cccc(C(=O)O)c1)/C(=C\c1ccc2c(c1)OCO2)NC(=O)c1ccc(Br)o1 do in these assays?
LDHA block: inactive; PTHR1 agonist: inactive; BRCA1 expr up: 8.9µM; p53 reactivation: inactive; RGS4 inh: inactive

How did CN(C(=O)c1ccco1)c1nc(-c2ccc(Cl)cc2)cs1 do in these assays?
LDHA block: inactive; PTHR1 agonist: inactive; BRCA1 expr up: 10µM; p53 reactivation: inactive; RGS4 inh: inactive

How did Cn1cccc1C(=O)C(=O)Nc1ccc(F)c(F)c1 do in these assays?
LDHA block: inactive; PTHR1 agonist: inactive; BRCA1 expr up: 5.6µM; p53 reactivation: inactive; RGS4 inh: inactive
